Results from PubChem BioAssay AID504332 (National Center for Advancing Translational Sciences (NCATS), 2011).
Values joined by “and” are separate entries in the source; they are usually repeats but may differ in a detail not shown here. Equal values may be shown once. Out of some 350,000 compounds screened, about 31,000 (8.9%) were called active. Not shown: some 15% with an inconclusive outcome. Calls come from the whole dose curve; as a rule, active = well fitted inhibition curve with a large enough effect; inconclusive = small, poorly fitted or top-dose-only effect; inactive = no such curve, though single readings can be large or run the other way. Only a selection was taken, and actives are over-represented in it overall.

target: Histone-lysine N-methyltransferase EHMT2 (Homo sapiens) (UniProt Q96KQ7); assay: qHTS Assay for Inhibitors of Histone Lysine Methyltransferase G9a; settings: G9a H3K9 monomethylation, AlphaScreen, 2 h; series mostly up to 59 µM; note: nearly all actives have a fitted effect of over 75% in size
Sequence (Q96KQ7 913-1193 limits assumed): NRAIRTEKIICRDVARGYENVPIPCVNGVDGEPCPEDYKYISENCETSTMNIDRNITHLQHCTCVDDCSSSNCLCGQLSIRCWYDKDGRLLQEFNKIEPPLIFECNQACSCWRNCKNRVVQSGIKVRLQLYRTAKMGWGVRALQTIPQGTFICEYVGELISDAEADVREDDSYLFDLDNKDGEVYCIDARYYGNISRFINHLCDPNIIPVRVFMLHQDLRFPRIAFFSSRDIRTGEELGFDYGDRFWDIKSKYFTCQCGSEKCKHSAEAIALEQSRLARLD
Method in brief: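 Using a bead-based AlphaScreen, monomethylated H3K9 product from 2 h room-temperature reactions (G9a 20 nM, peptide 500 nM, SAM 20 uM) was detected with 0.5 ug/mL rabbit anti-H3K9me1 antibody.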
% is set by controls: 0 for no effect and ±100 for the full control effect; potency is the fitted concentration of half-maximal effect.

Potency, inactive:
COc1ccc(NC(=O)CCCN2C(=O)CCn3nc(-c4cn(C)c5ccccc45)cc32)cc1OC, CCCCC(CC)CNC(=O)C1CCN(S(=O)(=O)c2cccc3nsnc23)CC1 (configuration not stated), Cc1ccc2oc(C(=O)Nc3ccc(S(=O)(=O)N4CCCCCC4)cc3)cc(=O)c2c1, CCOc1ccccc1CNC(=O)C1CCCN(S(=O)(=O)c2ccc3c(ccn3C)c2)C1 (configuration not stated), Cc1ccc(C(=O)COC(=O)C(Cc2c[nH]c3ccccc23)NC(=O)c2ccc(Br)cc2)cc1 (configuration not stated), Cc1ccc(C)c(Cn2c(CCCNC(=O)C3CCCCC3)nc3ccccc32)c1, Cc1ccc(C)c(N2C(=O)N(Cc3c(F)cccc3Cl)c3ccccc3S2(=O)=O)c1, CCCCn1c(N)c(N(CC(C)C)C(=O)c2cccc(S(=O)(=O)N3CCN(C(C)=O)CC3)c2)c(=O)[nH]c1=O, CCOC(=O)C1CCCN(CC(=O)Nc2cc(C)c3c(=O)oc4ccccc4c3n2)C1 (configuration not stated), Nc1ccc(-c2nnc(-c3ccccc3)o2)cc1, Cc1ccccc1NC(=S)NNC(=O)c1cccc(Br)c1, Cc1ccc(C(=O)/C=C/c2c(C)nn(-c3ccccc3)c2Cl)cc1, CC(=O)N1CCc2cc(S(=O)(=O)NC(Cc3ccccc3)C(=O)NCc3ccc(C)cc3)ccc21 (configuration not stated), CN(C(=O)CN(CCO)CC(=O)N(C)C(C)(C)Cc1ccccc1)C(C)(C)Cc1ccccc1, CN(CC(=O)Nc1ccc(Cl)cc1)C(=O)CNC(=O)c1ccc2ccccc2c1, CN(C)/N=C/c1cc(Cl)cc([N+](=O)[O-])c1O, Cc1cccc(OP(=O)(Nc2c(C)n(C)n(-c3ccccc3)c2=O)Oc2cccc(C)c2)c1, CC(C)C(=O)OCC(=O)Nc1ccc2c(c1)CCC2, Cc1cc(C(=O)OC(C)C(=O)Nc2cccc(S(=O)(=O)N3CCOCC3)c2)c(C)o1 (configuration not stated), CC(C)(C)NC(=O)CSc1nnc(NC(=O)CCc2ccccc2)s1, O=C(NCc1cccnc1)C(=O)NCC(c1cccnc1)N1CCN(c2ccccc2)CC1 (configuration not stated), CC(C)n1c(-c2cccs2)nc2ccccc21, Cc1ccc(S(=O)(=O)N2CCC(C(=O)Nc3cc(C)ccc3C)CC2)cc1, Cc1ccc(CNS(=O)(=O)CCNC(=O)c2ccccc2)cc1, CCN(c1ncnc2c1cnn2-c1ccc(C)cc1)C1CCCCC1, COc1ccc(S(=O)(=O)N2CCSCC2)cc1, O=C(COC(=O)c1ccccc1)Nc1cccc(S(=O)(=O)N2CCOCC2)c1, Cc1ccc(S(=O)(=O)N2CCN(C(=O)c3ccccc3-c3nc4ccccc4s3)CC2)c(C)c1, O=C(CCS(=O)(=O)c1ccc2c(c1)NC(=O)CO2)Nc1cccc(C(F)(F)F)c1, Cc1ccc(/C=N/NC(=O)CSc2nc3ccccc3o2)cc1, COc1ccc(S(=O)(=O)Nc2cc3c(C(=O)OC(C)C)c(C)oc3c3ccccc23)cc1, COc1ccc(CNC(=O)C(=O)N2CCC3(CC2)OCCN3S(=O)(=O)c2ccc(C)cc2)cc1, COC(=O)c1cn(CC(=O)NCc2cccs2)c2ccccc12, COc1ccc(/C=N/NC(=O)c2ccc(Cl)cc2)cc1COC(C)=O, CC(C)(C)NS(=O)(=O)c1ccc(NC(=O)C2CCCO2)cc1 (configuration not stated), COc1ccc(C2NC(=O)N(C)C(C)=C2[N+](=O)[O-])cc1 (configuration not stated), CCOc1ccc(N(CC)C(=O)c2noc3c2COc2ccc(C)cc2-3)cc1, CCn1cc(C(=O)NCc2ccccc2)c(=O)c2cc(S(=O)(=O)N3CCCCC3)ccc21, Cc1ccc(NS(=O)(=O)c2cccs2)cc1S(=O)(=O)N1CCCCCC1, CCOc1ccc(NC(=O)c2cc(C)nc3ccccc23)cc1, COc1cc(/C=N/NC(=O)c2ccc(N3CCCC3=O)cc2)ccc1O

Potency, active:
Cc1ccc(C(=O)N/C(=C\c2cn(C)c3ccccc23)C(=O)N2CCN(C)CC2)cc1 79.4 µM, O=C(c1ccccc1)c1ccc2nc(N3CCCCC3)c3nncn3c2c1 44.7 µM, C(=C\c1ccccc1)/CSc1nnc(-c2cccnc2)n1Cc1ccco1 50.1 µM, COC(=O)CNc1nc(Cl)nc(N2CCC(C)CC2)n1 56.2 µM, COc1ccc(S(=O)(=O)n2nc(C)c(S(=O)(=O)N3CCOCC3)c2C)cc1 79.4 µM, O=S(=O)(Nc1ccc2nc(-c3ccco3)[nH]c2c1)c1ccccc1 31.6 µM, COc1ccc(C(=O)CSc2nnc(COc3ccccc3)n2Cc2ccco2)cc1 50.1 µM, CC(=O)Cc1nsc(NC(=O)c2csc3c2CCCC3)n1 2.51 µM, Cc1ccc2nc(NC(=O)CSc3nc(=O)n(CCCN(C)C)c4c3CCC4)sc2c1 39.8 µM, Cc1cccc(-n2ccnc2SCC(=O)Nc2cccc3ccccc23)c1C 12.6 µM, Oc1ccc(Cn2cc[nH]c2=S)cc1 3.16 µM and 2.99 µM, O=C(NN1C(=O)C2C3C=CC(O3)C2C1=O)c1ccncc1 (configuration not stated) 44.7 µM, C[C@@H](C(=O)Nc1ccc2ccccc2c1)[C@@H]1C[C@@]1(C)[C@@H](NC(=O)c1cccnc1)c1ccccc1 50.1 µM

activity, negative = inhibition, inactive:
CN(C)c1ccc(-n2cccc2/C=C2/SC(=Nc3ccc(F)cc3)NC2=O)cc1 -3.36% [at 102 µM], CCOc1ccc(-c2noc(CCC(=O)NC3CCCC3)n2)cc1OC 20.6% [at 102 µM], Cc1ccccc1-c1nnc(SCC(=O)NCc2ccc3c(c2)OCO3)n1C -10.1% [at 12.7 µM], COc1ccc2cc(C(=O)O)n(CC(=O)c3ccccc3)c2c1 10.7% [at 102 µM], Cc1cc(C)n(-c2ccc(C(=O)O)cc2[N+](=O)[O-])n1 -35.8% [at 102 µM], O=C1c2cccc3cccc(c23)C(=O)N1c1cccc(O)c1 21.1% [at 2.33 µM], CCOc1ccc(N2C(=O)CSC2=NC#N)cc1 -16.5% [at 12.7 µM], CCOc1ccc(S(=O)(=O)N2CCC(C(=O)OCc3ccc(OC)cc3)CC2)cc1 4.98% [at 102 µM]
